Assay results taken from paper PMC7862700, “An all-to-all approach to the identification of sequence-specific readers for epigenetic DNA modifications on cytosine”.

Columns and labels:
Assay in all cases: DAPPL (digital affinity profiling via proximity ligation, sequencing); 10 mM Tris-HCl pH 7.5, 50 mM NaCl, 1 mM DTT, 4% glycerol, room temperature, 30 min; GST-TFs on glutathione beads, 16-mer random dsDNA library, 0.1% formaldehyde crosslink after washing; high values mean tight binding
Settings in all cases: protein: recombinant; tags: N-terminal GST; dsDNA, one strand shown
[1] = target: T1, ERF (Homo sapiens, UniProt P50548 1-548)
T1 sequence: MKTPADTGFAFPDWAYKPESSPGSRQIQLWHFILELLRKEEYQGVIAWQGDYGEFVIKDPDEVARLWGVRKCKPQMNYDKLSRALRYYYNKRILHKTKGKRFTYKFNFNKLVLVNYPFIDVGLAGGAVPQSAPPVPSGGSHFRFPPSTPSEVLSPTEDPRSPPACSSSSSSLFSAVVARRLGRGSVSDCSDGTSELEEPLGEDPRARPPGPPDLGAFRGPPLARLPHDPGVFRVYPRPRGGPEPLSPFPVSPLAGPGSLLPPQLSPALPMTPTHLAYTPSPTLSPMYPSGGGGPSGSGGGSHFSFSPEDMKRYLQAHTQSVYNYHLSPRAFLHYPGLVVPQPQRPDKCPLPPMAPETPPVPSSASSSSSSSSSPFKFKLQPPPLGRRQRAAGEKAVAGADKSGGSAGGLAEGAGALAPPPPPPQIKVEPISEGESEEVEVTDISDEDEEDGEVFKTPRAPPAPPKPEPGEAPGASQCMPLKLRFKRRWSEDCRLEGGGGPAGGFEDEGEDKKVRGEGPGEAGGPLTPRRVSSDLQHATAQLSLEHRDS
Summary of the method: (§1)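 Yeast served to express human transcription factors as GST fusions, which were then captured on glutathione beads and labelled with DNA barcodes. Pooled with a tag-only sample, they were incubated with 200 nmole of a 16-mer random double-stranded DNA library for 30 min at room temperature in Tris/NaCl/DTT/glycerol buffer, washed, crosslinked with 0.1% formaldehyde, ligated by proximity, amplified by PCR and sequenced. Dividing each hexamer's read frequency for a factor by its frequency for the tag-only sample gives the binding signal.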

[2] = target: T2, ETV3L (Homo sapiens, UniProt Q6ZN32 1-361)
T2 sequence: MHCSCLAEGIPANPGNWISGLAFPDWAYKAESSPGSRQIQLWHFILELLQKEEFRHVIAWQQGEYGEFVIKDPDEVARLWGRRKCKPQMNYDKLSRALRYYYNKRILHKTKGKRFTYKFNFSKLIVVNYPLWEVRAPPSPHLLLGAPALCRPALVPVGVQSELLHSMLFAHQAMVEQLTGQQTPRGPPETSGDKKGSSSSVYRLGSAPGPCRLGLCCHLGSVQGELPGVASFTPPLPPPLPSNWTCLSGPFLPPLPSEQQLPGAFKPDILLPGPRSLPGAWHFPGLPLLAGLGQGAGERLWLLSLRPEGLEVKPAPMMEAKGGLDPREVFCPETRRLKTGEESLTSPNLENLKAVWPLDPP
Summary of the method: as §1

[3] = target: T3, ETS2 (Homo sapiens, UniProt P15036 1-469)
T3 sequence: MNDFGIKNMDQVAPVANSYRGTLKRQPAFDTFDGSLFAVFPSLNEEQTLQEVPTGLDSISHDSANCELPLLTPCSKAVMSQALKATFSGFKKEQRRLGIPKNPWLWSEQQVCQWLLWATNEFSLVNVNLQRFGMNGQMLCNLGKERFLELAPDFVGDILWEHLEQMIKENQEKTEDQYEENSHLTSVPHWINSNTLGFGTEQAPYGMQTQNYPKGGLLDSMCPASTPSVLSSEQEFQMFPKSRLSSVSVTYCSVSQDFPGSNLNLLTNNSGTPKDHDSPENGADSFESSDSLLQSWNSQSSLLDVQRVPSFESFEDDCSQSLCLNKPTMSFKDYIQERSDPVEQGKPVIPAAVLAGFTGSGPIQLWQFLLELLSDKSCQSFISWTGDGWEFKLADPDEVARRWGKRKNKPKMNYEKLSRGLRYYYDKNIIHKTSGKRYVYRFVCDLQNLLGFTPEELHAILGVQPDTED
Summary of the method: as §1

[4] = target: T4, SPDEF (Homo sapiens, UniProt O95238 1-335)
T4 sequence: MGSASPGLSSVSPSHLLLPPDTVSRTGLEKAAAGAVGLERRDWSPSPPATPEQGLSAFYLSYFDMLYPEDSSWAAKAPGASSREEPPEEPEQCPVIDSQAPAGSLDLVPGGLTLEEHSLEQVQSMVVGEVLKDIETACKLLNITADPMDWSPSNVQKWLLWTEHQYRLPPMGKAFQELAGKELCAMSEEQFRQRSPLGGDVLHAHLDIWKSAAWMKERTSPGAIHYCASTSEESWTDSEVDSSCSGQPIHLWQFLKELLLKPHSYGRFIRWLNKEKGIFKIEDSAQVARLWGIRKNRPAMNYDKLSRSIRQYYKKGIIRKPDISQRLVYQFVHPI
Summary of the method: as §1

[5] = target: T5, ETV7 (Homo sapiens, UniProt Q9Y603 1-341)
T5 sequence: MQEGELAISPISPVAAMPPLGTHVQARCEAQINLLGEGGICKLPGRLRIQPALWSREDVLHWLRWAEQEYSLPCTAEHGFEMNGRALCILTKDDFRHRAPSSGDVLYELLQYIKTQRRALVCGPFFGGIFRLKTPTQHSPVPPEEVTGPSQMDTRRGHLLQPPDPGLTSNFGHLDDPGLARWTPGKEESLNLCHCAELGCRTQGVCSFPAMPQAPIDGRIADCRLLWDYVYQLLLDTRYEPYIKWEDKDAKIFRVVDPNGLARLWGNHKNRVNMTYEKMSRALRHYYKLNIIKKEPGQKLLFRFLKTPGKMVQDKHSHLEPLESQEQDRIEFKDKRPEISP
Summary of the method: as §1

[6] = target: T6, ELF5 (Homo sapiens, UniProt Q9UKW6-2 1-255)
T6 sequence: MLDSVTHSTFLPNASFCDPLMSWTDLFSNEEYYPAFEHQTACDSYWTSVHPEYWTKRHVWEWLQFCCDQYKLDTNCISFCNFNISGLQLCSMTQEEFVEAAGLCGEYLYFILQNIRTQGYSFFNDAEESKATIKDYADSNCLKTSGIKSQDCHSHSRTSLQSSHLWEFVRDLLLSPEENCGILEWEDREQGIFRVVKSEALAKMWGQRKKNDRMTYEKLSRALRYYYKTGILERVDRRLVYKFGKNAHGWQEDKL
Summary of the method: as §1

[7] = target: T7, ETV3 (Homo sapiens, UniProt P41162-2 1-143)
T7 sequence: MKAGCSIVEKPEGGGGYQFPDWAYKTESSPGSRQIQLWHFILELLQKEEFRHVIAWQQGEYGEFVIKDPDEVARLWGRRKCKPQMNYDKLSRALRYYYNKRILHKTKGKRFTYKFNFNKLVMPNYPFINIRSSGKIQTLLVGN
Summary of the method: as §1

[8] = target: ETV6 (Homo sapiens, UniProt P41212 1-452)
Chain of ETV6 (P41212 whole entry): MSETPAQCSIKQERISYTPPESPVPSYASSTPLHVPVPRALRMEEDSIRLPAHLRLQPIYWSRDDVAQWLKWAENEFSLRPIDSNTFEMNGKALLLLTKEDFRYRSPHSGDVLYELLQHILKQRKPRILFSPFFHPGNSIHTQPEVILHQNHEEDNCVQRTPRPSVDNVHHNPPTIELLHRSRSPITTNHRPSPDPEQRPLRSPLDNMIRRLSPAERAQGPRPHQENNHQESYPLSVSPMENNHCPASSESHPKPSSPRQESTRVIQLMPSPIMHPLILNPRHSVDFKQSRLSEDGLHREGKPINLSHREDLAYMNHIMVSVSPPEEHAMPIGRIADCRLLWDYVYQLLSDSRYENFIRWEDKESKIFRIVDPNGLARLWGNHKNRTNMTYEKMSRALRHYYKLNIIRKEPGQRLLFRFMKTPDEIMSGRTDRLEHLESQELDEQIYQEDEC
Summary of the method: as §1

Sequence | binding signal [1] | binding signal [2] | binding signal [3] | binding signal [4] | binding signal [5] | binding signal [6] | binding signal [7] | binding signal [8]
TAGATC | 1.18 fold enrichment (6-mer frequency, TF over GST control) | 1.13 fold enrichment (6-mer frequency, TF over GST control) | 1.13 fold enrichment (6-mer frequency, TF over GST control) | 1.43 fold enrichment (6-mer frequency, TF over GST control) | 1.06 fold enrichment (6-mer frequency, TF over GST control) | 1.02 fold enrichment (6-mer frequency, TF over GST control) | 1.09 fold enrichment (6-mer frequency, TF over GST control) | 1.02 fold enrichment (6-mer frequency, TF over GST control)
TACTGC | 1.14 fold enrichment (6-mer frequency, TF over GST control) | 1.17 fold enrichment (6-mer frequency, TF over GST control) | 1.2 fold enrichment (6-mer frequency, TF over GST control) | 1.26 fold enrichment (6-mer frequency, TF over GST control) | 1.2 fold enrichment (6-mer frequency, TF over GST control) | 1.17 fold enrichment (6-mer frequency, TF over GST control) | 1.31 fold enrichment (6-mer frequency, TF over GST control) | 1.26 fold enrichment (6-mer frequency, TF over GST control)
TGTACA | 1.28 fold enrichment (6-mer frequency, TF over GST control) | 1.23 fold enrichment (6-mer frequency, TF over GST control) | 1.24 fold enrichment (6-mer frequency, TF over GST control) | 1.67 fold enrichment (6-mer frequency, TF over GST control) | 1.36 fold enrichment (6-mer frequency, TF over GST control) | 1.12 fold enrichment (6-mer frequency, TF over GST control) | 1.17 fold enrichment (6-mer frequency, TF over GST control) | 1.29 fold enrichment (6-mer frequency, TF over GST control)
ACCACT | 1.22 fold enrichment (6-mer frequency, TF over GST control) | 1.36 fold enrichment (6-mer frequency, TF over GST control) | 1.29 fold enrichment (6-mer frequency, TF over GST control) | 1.25 fold enrichment (6-mer frequency, TF over GST control) | 1.24 fold enrichment (6-mer frequency, TF over GST control) | 1.25 fold enrichment (6-mer frequency, TF over GST control) | 1.24 fold enrichment (6-mer frequency, TF over GST control) | 1.28 fold enrichment (6-mer frequency, TF over GST control)
GTTCAC | 1.29 fold enrichment (6-mer frequency, TF over GST control) | 1.25 fold enrichment (6-mer frequency, TF over GST control) | 1.28 fold enrichment (6-mer frequency, TF over GST control) | 1.23 fold enrichment (6-mer frequency, TF over GST control) | 1.29 fold enrichment (6-mer frequency, TF over GST control) | 1.13 fold enrichment (6-mer frequency, TF over GST control) | 1.19 fold enrichment (6-mer frequency, TF over GST control) | 1.2 fold enrichment (6-mer frequency, TF over GST control)
GATATT | 1.05 fold enrichment (6-mer frequency, TF over GST control) | 1.12 fold enrichment (6-mer frequency, TF over GST control) | 1.13 fold enrichment (6-mer frequency, TF over GST control) | 1.26 fold enrichment (6-mer frequency, TF over GST control) | 1.14 fold enrichment (6-mer frequency, TF over GST control) | 1.25 fold enrichment (6-mer frequency, TF over GST control) | 1.14 fold enrichment (6-mer frequency, TF over GST control) | 1.17 fold enrichment (6-mer frequency, TF over GST control)
CCACGC | 1.12 fold enrichment (6-mer frequency, TF over GST control) | 1.17 fold enrichment (6-mer frequency, TF over GST control) | 1.24 fold enrichment (6-mer frequency, TF over GST control) | 1.17 fold enrichment (6-mer frequency, TF over GST control) | 1.15 fold enrichment (6-mer frequency, TF over GST control) | 1.11 fold enrichment (6-mer frequency, TF over GST control) | 1.16 fold enrichment (6-mer frequency, TF over GST control) | 1.15 fold enrichment (6-mer frequency, TF over GST control)
